TDP1 cell noCPT – qHTS for Inhibitors of human tyrosyl-DNA phosphodiesterase 1 (TDP1): qHTS in cells in absence of CPT; AID 686978, 2013; 15% of 420,000 active; Potency, µM (series often up to 46.2 µM), usual class: inhibitors; DT40 Tdp1-/- hTDP1 cells, no CPT, ATP luminescence, 48 h; further: nearly all actives have a fitted effect of over 55% in size
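Cells were dispensed at 400 per well, compounds added by pin tool, plates incubated ≥48 hr at 37 °C, then CellTiter-Glo added for 30 min at room temperature before luminescence reading. Line: DT40 Tdp1-/- complemented with hTDP1; camptothecin omitted.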
ELG1 DNA repair – blocks ELG1-dependent DNA repair in HEK293T cells | HEK293T ELG1-luciferase reporter, luminescence, 16 h; DNA damage induced by 5-fluorouridine | Potency, µM (doses to about 46.1 µM), most hits filed as inhibitors | AID 504467 | 2.3% of 330,000 active; further: nearly all actives have a fitted effect of over 55% in size
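Cells (2,000 per well) received 5-fluorouridine plus test compound or DMSO and were incubated 16 hr at 37 °C, 5% CO2. Luciferase activity was read by luminescence 30 min after ONE-Glo addition; signal suppression marked inhibition of damage-induced ELG1 function.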
HT1080 IDH1KD tx – toxicity to HT-1080 IDH1 knockdown cells (counter line). HT-1080 IDH1 knockdown viability, ATP luminescence, 48 h. Potency, µM (doses to about 46.1 µM), usual class: cytotoxic. 2% of 360,000 active. AID 686971
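IDH1KD HT-1080 cells, 750/well, RPMI + 5% FBS; compound pinned after 2 h settling; 48 h, 37 °C; CellTiter-Glo luminescence; % activity normalised to DMSO and no-cell wells; curves fitted, classed by r2 and efficacy.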
HT1080NT lethal – kills 2HG-producing HT-1080-NT fibrosarcoma cells. HT-1080-NT fibrosarcoma viability, CellTiter-Glo ATP luminescence, 48 h. Potency, µM (series often up to 46.1 µM), most hits filed as cytotoxic. 1.6% of 360,000 active. AID 686970;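 further: NT is the 2HG producing partner of a matched IDH1 knockdown line; nearly all actives have a fitted effect of over 55% in size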
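HT-1080-NT fibrosarcoma cells (2HG-overproducing), 750 cells/well in RPMI with 5% FBS, dosed after 2 h and incubated 48 h at 37C. CellTiter-Glo luminescence normalized to DMSO and no-cell wells; concentration-response curves fitted and classed.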
DT40 TDP1 CPT – growth inhibition of DT40 Tdp1-/-;hTDP1 cells with camptothecin (screen for TDP1 inhibitors) | 12% of 420,000 active | AID 686979 | chicken DT40 Tdp1-/-;hTDP1 cells + 20 nM CPT, ATP luminescence, 48 h | Potency, µM (series often up to 46.2 µM), actives largely listed as inhibitors; further: nearly all actives have a fitted effect of over 55% in size
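Chicken DT40 Tdp1-/- cells complemented with human TDP1, 400 cells/well, exposed to compounds plus 20 nM camptothecin for at least 48 h at 37 C; viability read as ATP content by CellTiter-Glo luminescence.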
IL1B secr inh – blocks inflammasome-driven IL-1 beta release; THP-1 LPS/ATP IL-1B secretion, AlphaLISA, 16 h; hits give low values; activity change, % at 57.5 µM; 4.7% of 360,000 active; in the data active means activity change below about -50%; inconclusive means mostly about -30% to -49%
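THP-1 cells pretreated 1 hr with compounds (up to 57.5 uM final), then stimulated with LPS (250 ng/mL final) plus ATP (1.25 mM final); secreted IL-1B measured by AlphaLISA after 16 hr, decreased signal indicating inhibition.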
Hits are given with their value; - = inactive; ? = inconclusive; . = no result shown; [ ] = remark or other dose. Only some compounds are listed: those with a hit (about 19% of all), similar ones and a draw of the others. Unless noted, the call rests on the fitted dose curve; in most records, active means well fitted curve in the direction sought with a large enough effect; inconclusive means small, poorly fitted or top-dose-only effect, or another doubt; inactive means no such curve, though single readings can be large; an effect the other way counts as inactive or inconclusive.

SMILES	TDP1 cell noCPT	ELG1 DNA repair	HT1080 IDH1KD tx	HT1080NT lethal	DT40 TDP1 CPT	IL1B secr inh
O=C(O)c1ccc(-n2ccnc2)c([N+](=O)[O-])c1	-	-	-	-	-	-
O=S(=O)(NCC(c1cccnc1)N1CCN(c2ccccc2F)CC1)c1cccs1 (stereo not drawn)	?	-	-	-	15µM	-
CCOc1ccc(NC(=O)CC2C(=O)N(c3ccc(C)cc3)C(=O)N2Cc2ccc(OC)cc2)cc1 (stereo not drawn)	23µM	.	.	.	?	.
Cc1cccc(OCC(=O)NCC(c2cccs2)N2CCOCC2)c1 (stereo not drawn)	-	-	-	-	-	-
CCc1nc(Nc2ccc(F)c(Cl)c2)c2c3c(sc2n1)CCCC3	5.8µM	.	.	.	5.8µM	.
O=C(NCc1ccccc1F)C(=O)NCC(c1cccs1)S(=O)(=O)c1cccs1 (stereo not drawn)	?	.	.	.	-	.
Cc1ccccc1-c1cncnc1NCCN1CCOCC1	3.26µM	.	.	.	2.91µM	.
CCc1ccc(NS(=O)(=O)c2cc3c(cc2C)n(C)c(=O)c(=O)n3C)cc1	13µM	-	-	-	15µM	-
CCc1ccc(NC(=O)CSc2nc3nc(C)cc(C)n3n2)cc1	?	-	-	-	?	-
COc1ccc(C(=O)NC(=S)Nc2ccc(Cc3ccncc3)cc2)cc1	18µM	?	21µM	18µM	?	-64
CCOC(=O)C1=CN(Cc2cccc(-c3cccnc3)c2)S(=O)(=O)N(C)C1C (stereo not drawn)	13µM	?	-	-	?	-
O=C1COc2ccc(-c3cc(-c4ccc(F)cc4)c4c(n3)-c3ccccc3OC4)cc2N1	5.8µM	.	.	.	6.5µM	.
CC(C)N(C(=O)[C@H]1C[C@H](CC(=O)NCCc2ccccn2)C(=O)N2CCc3c([nH]c4cc(CCC(=O)N(C)C)ccc34)[C@]12C)C(C)C	-	-	-	-	-	-
CCN1CCN(C(=O)C(C)Sc2nc3nc(C)cc(C)n3n2)CC1 (stereo not drawn)	-	-	-	-	-	-51
COc1cccc(C(=O)Nc2ccc(-n3nncc3-c3ccccc3)cc2)c1OC	-	.	.	.	-	.
CCc1cccc(C)c1NC(=O)C(C)Sc1nc2c(c(=O)[nH]1)CCCC2 (stereo not drawn)	?	.	.	.	-	.
Cc1ccc(NC(=O)CCc2c(C)nn(-c3ccc(N4CCCCC4)nn3)c2C)cc1F	?	?	-	-	?	?
Cc1nc2ccc(C(=O)OC(C)C(=O)c3c(C)[nH]c4ccccc34)cc2nc1C (stereo not drawn)	12.6µM	.	.	.	?	.
Cc1ccc2nc(-c3c[nH]c4ccccc34)c(Nc3ccccc3C)n2c1	3.3µM	.	.	.	16µM	.
O=S1(=O)c2ccccc2N(Cc2ccccc2)c2ccccc21	-	.	.	.	-	.
COc1cc(NC(=O)CSc2nnc(NC(C)C)s2)cc(OC)c1OC	?	?	-	-	?	-
COc1cc(CN(C(=O)COc2ccc(Cl)c(C)c2)c2ccccn2)cc(OC)c1OC	10µM	.	.	.	12µM	.
CCOc1cc(NCc2ccccc2)c2ncn(C(C)C)c2c1	23.1µM	-	-	-	?	-
O/N=C/c1ccccc1Oc1ccc(Cl)cc1	16µM	-	-	-	?	-
COc1ccc(N(CC(=O)NC2CC3CCC2C3)S(=O)(=O)c2ccc(C)cc2)cc1Cl (stereo not drawn)	23µM	.	-	-	?	-
COc1ccc(Cn2nnnc2CN(CCCN2CCOCC2)Cc2cc3cc(OC)ccc3[nH]c2=O)cc1	?	-	-	-	?	-
O=c1cc2c(c(-c3ccccc3)n1Cc1ccccc1)[C@H](CCO)NC2	-	.	-	-	-	-
Cc1cc(C)cc(N2CC(C(=O)OCC(=O)Nc3cc(C)on3)CC2=O)c1 (stereo not drawn)	-	-	-	-	-	-

Compound activity (PubChem)
